From PubChem
Most compounds without a hit are left out; they make up all but 2% or so of the library.
CHO-K1 Ca antag – M1 antagonist counterscreen hit in parental CHO-K1 cells; ATP-induced calcium, Fluo-8 fluorescence; inhibition, % at 3 µM; hit rate 0.6% among 360,000; AID 602250;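 active = inhibition above a per-plate cutoff, the plate's mean sample inhibition plus 3 SD, cut at about 24% in these data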
M1 ag parental – M1 agonist counterscreen hit in parental CHO-K1 cells; Fluo-8 calcium fluorescence; scaled to maximal ATP response, vehicle zero; activation, % at 3 µM; hit rate 0.48% among 360,000; AID 602248; in the data active = activation above about 15%;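 note: untransfected CHO-K1 host cells lacking M1 receptor as counterscreen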
CHRM4 antagonist – blocks acetylcholine activation of human M4 receptor. inhibition, % at 3 µM. hit rate 0.73% among 360,000. CHO-hM4 cells, ACh EC80, Fluo-8 calcium fluorescence. P08173;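 active = inhibition above its plate's cutoff, the mean inhibition of sample wells plus 3 SD, cut at about 27% in these data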
Target sequence (P08173 whole entry, looked up): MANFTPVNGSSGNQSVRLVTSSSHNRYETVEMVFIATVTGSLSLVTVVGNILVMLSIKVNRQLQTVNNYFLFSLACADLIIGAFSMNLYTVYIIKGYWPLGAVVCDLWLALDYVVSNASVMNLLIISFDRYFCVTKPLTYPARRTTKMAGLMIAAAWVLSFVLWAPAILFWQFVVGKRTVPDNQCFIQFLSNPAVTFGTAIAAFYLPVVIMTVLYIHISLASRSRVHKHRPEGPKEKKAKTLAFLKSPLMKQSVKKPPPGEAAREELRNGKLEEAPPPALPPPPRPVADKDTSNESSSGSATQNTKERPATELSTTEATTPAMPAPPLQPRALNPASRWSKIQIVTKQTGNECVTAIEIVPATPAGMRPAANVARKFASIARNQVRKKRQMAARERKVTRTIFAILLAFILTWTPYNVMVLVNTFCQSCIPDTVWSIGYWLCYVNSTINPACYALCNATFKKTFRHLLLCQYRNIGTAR
M4 PAM – positive allosteric modulators of human muscarinic M4 receptor; P08173; CHO-K1 hM4/Gqi5, Fluo-8 calcium fluorescence, ACh EC20; 0% = ACh EC20, 100% = maximal ACh; activation, % at 3 µM; hit rate 0.4% among 360,000;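 active = activation above its plate's cutoff, the mean activation of sample wells plus 3 SD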
CHO-K1 Ca PAM – nonselective activator or artifact in parental CHO-K1 calcium assay; hit rate 0.02% among 360,000; AID 602247; ATP EC20, Fluo-8 calcium fluorescence; 0% at ATP EC20, 100% at ATP max; activation, % at 3 µM;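 active = activation above the run cutoff, the mean activation of all test compounds plus 3 SD, cut at about 40% in these data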;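 note: peak over basal fluorescence ratio in a 140 s read after ATP addition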
M4 ag – CHRM4 agonism in calcium assay. P08173. CHO-K1 hM4/Gqi5, Fluo-8 calcium fluorescence; vehicle 0%, full acetylcholine response 100%. hit rate 0.14% among 360,000. activation, % at 3 µM;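 active = activation above the run mean over all test wells plus 3 SD, cut at about 32% in these data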;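 note: peak over basal fluorescence ratio per well then scaled between controls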
Numbers stand for hits; n = inactive; ! = not active in a repeat.

SMILES | CHO-K1 Ca antag | M1 ag parental | CHRM4 antagonist | M4 PAM | CHO-K1 Ca PAM | M4 ag
CCCOc1ccc(C(C)(O)CN2CCOCC2)cc1 (stereo not drawn) | n | n | n | n | n | n
CCC(C)Sc1cccc(-c2nc3cc(C)ccn3c2NCc2ccccc2)c1 (stereo not drawn) | n | n | 44! | n | n | n
CC(CCc1ccccc1)NC(=O)CCNS(=O)(=O)c1ccccc1 (stereo not drawn) | n | n | n | n | n | n
Cc1cccc(C)c1NC(=O)C1(C)CCC(=O)N1CCOc1ccccc1 (stereo not drawn) | n | n | n | n | n | n
COc1cc(C(=O)OCC(C)=O)ccc1OCc1c(C)noc1C | n | n | n | n | n | n
O=C(Nc1csc([N+](=O)[O-])c1)Nc1ccccc1Cl | 27 | 16 | 29 | n | n | n
O=C(Nc1ccc2c(c1)OCCO2)c1ccccc1 | n | n | 29 | n | n | n
O=C1/C(=C/c2ccc(N3CCOCC3)o2)SC(=Nc2ccccc2)N1CCc1c[nH]c2ccccc12 | n | n | 42.2 | n | n | n
S=c1[nH]nc(-c2ccncc2)n1/N=C/C=C/c1ccco1 | n | n | n | n | n | n
CCN(C(=O)COC(=O)c1ccccc1NCc1ccco1)c1c(N)n(Cc2ccccc2)c(=O)[nH]c1=O | n | n | n | n | n | n
COc1cccc2sc(Nc3nnc(-c4ccccc4Cl)o3)nc12 | 29 | n | n | n | n | n
COc1ccc(C(=O)O)cc1S(=O)(=O)NCCCN1CCCC1=O | 25 | n | n | n | n | n
O=C(c1ccc2c(c1)OCO2)C1CCCN(Cc2ccccc2OC(F)F)C1 (stereo not drawn) | n | n | 40.4 | n | n | n
CN(C(=O)c1c[nH]c(=O)cc1C(F)(F)F)c1ccc(Cl)c(Cl)c1 | n | n | n | n | n | n
NC(=O)c1c(NC(=O)Cn2cnc([N+](=O)[O-])n2)sc2c1CCCC2 | n | n | 27.7 | n | n | n
COc1ccc(Cc2noc(CN3CCN(c4ccc(Cl)cn4)CC3)n2)cc1OC | n | 22 | n | n | n | n
O=C(CN1CCCCC1)N/N=C/c1ccccc1OCc1ccccc1 | n | n | n | n | n | n
COC(=O)c1cc(NC(=O)Nc2cccc(Cl)c2)ccc1Cl | 23.8 | 18.0 | n | n | n | n
Cc1ccc(S(=O)(=O)NNC(=O)c2c(O)c3ccccc3[nH]c2=O)cc1 | n | 15.9 | n | n | n | n
COC(=O)Cc1ccc(OC2(C)CCN(Cc3ccccc3OC(F)F)C2)cc1 (stereo not drawn) | n | n | 55.5 | n | n | n
CCNC(=O)CN(C1CCCCC1)S(C)(=O)=O | n | n | n | 22.3 | n | n
Cc1ccc(Nc2nc(-c3c(C)nc4ncccn34)cs2)cc1 | n | n | n | n | n | n
COc1ccc(C(=O)Nc2ccc(C(=O)N3CCCC3)cc2)cc1[N+](=O)[O-] | n | n | n | n | n | n
CCOC(=O)c1c(NC(=O)CSc2nnc(-c3ccc(C)cc3)o2)sc(C(C)=O)c1C | n | n | n | n | n | n
CCc1ccccc1NC(=O)CNC(=O)c1ccc(OCc2cn3ccccc3n2)cc1 | n | n | n | n | n | n
SMILES | CHO-K1 Ca antag | M1 ag parental | CHRM4 antagonist | M4 PAM | CHO-K1 Ca PAM | M4 ag
Nc1nc(-c2nc3ccccc3[nH]2)cs1 | 32.2 | n | n | n | n | n
N#Cc1ccc(-c2ccc(OCC3CNC(=O)O3)cc2)cc1 (stereo not drawn) | n | n | n | n | n | n
CCC(C)(C(=O)NC1CCCC1)N(Cc1ccco1)C(=O)Cc1cccs1 (stereo not drawn) | n | n | n | n | n | n
COc1cc(/C=N/OCC(=O)Nc2cc(C)on2)ccc1OCc1ccccc1 | n | 20.1 | n | n | n | n
CC(=O)N1CCc2cc(S(=O)(=O)NCCC(=O)NCCc3ccc(C)cc3)ccc21 | n | n | n | n | n | n
CCOC(=O)CNC(=S)N(Cc1cccs1)C1CCCC1 | n | n | n | n | n | n
Cn1c2ccccc2c2cc(/C=N/NC(=O)c3cc(O)ccc3O)ccc21 | 24 | n | n | n | n | n
COc1ccc(CCn2c(NN=C3CCCCC3)nc3c2c(=O)[nH]c(=O)n3C)cc1 | n | n | n | 14 | n | n
CC1CCN(C(=O)Cn2cc(C#N)c3ccccc32)CC1 | n | n | 27 | n | n | n
COC(=O)c1c(NC(=O)c2ccc(S(=O)(=O)N3CC(C)OC(C)C3)cc2)sc2c1CCN(C)C2 (stereo not drawn) | n | n | n | n | n | n
CC(=O)c1ccc(NC(=O)CSc2nc(=O)n3cccc(C)c3n2)cc1 | 44.0 | n | n | n | n | n
Cc1cc([N+](=O)[O-])cc2c1NC(=O)C2(O)N1CCCCCC1 (stereo not drawn) | n | 15.2 | n | n | n | n
C=CCC[C@H](CCCCC)OC(=O)/C=C/[C@@H](O)[C@H](O)C[C@H](O)CC=C | n | n | n | n | n | n
CCC(=O)N1CCc2cc(S(=O)(=O)NCCC(=O)N3CCN(c4ccccc4)CC3)ccc21 | n | n | n | n | n | n
O=C(COC(=O)c1ccc(F)cc1F)Nc1ccc(Cl)cn1 | n | n | n | n | n | n
CN(C(=O)COC(=O)c1cccnc1Nc1ccccc1F)C1CCS(=O)(=O)C1 (stereo not drawn) | n | n | n | n | n | n
CC(=O)OC[C@]12CC[C@H]3[C@@](C)(CC[C@H]4C(C)(C)CCC[C@]34C)[C@@H]1CC(C1=CC(=O)OC1O)O2 (stereo partly drawn) | n | n | 87.8 | n | n | n
CCCOc1ccc(N2C(=O)CC(NCCCN3CCC(C(N)=O)CC3)C2=O)cc1 (stereo not drawn) | n | n | n | n | n | n
NC1=NC2(CCN(Cc3ccccc3)CC2)n2c(nc3ccccc32)N1 | 29 | n | n | n | n | n
CC(C)CNCC(=O)N1c2ccccc2Sc2ccccc21 | n | n | 51.7 | n | n | n
CSC1=NSC2=NC(=O)/C(=C\c3coc4ccccc4c3=O)C(=N)N12 | n | 20 | 27 | n | n | n
COc1cnc(SCc2ccc(Cl)cc2)nc1Cl | n | n | n | n | n | n
C#CC(=O)CC1(CN(Cc2ccccc2)C(=O)OC(C)(C)C)CCCCC1 | n | n | 32 | n | n | n
COc1ccc(CC(=O)NC2CCN(Cc3nnnn3C(C)(C)C)CC2)cc1OC | n | n | n | n | n | n
CCCCCCCCCCCCCCCCn1cc[n+](C)c1 | n | n | 30 | n | n | n
COc1ccc(N2CC(C(=O)Nc3cccnc3)CC2=O)cc1 (stereo not drawn) | n | n | n | n | n | n
CN(CCO)c1nc(N)c(C#N)c(CC#N)c1C#N | n | n | n | n | n | n
